# This is a sample that favours compounds with a hit; in the whole collection about 8.8% have one here.
# HT1080NT lethal – kills 2HG-producing HT-1080-NT fibrosarcoma cells; HT-1080-NT fibrosarcoma viability, CellTiter-Glo ATP luminescence, 48 h; Potency, µM (highest dose often 46.1 µM), actives largely listed as cytotoxic; 1.6% of 360,000 active; AID 686970;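 further: NT is the 2HG producing partner of a matched IDH1 knockdown line; nearly all actives have a fitted effect of over 55% in size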
#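 HT-1080-NT fibrosarcoma cells (2HG-overproducing), 750 cells/well in RPMI with 5% FBS, dosed after 2 h and incubated 48 h at 37C. CellTiter-Glo luminescence normalized to DMSO and no-cell wells; concentration-response curves fitted and classed.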
# HT1080 IDH1KD tx – toxicity to HT-1080 IDH1 knockdown cells (counter line); AID 686971; Potency, µM (doses to about 46.1 µM), actives largely listed as cytotoxic; HT-1080 IDH1 knockdown viability, ATP luminescence, 48 h; 2% of 360,000 active
#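 After a 2 h attachment period, IDH1KD HT-1080 cells took pin-transferred compound for 48 h at 37 °C; ATP-based luminescence after 10 min room-temperature reagent incubation reported viability.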
# KB-3-1 tox – KB-3-1 parental cell cytotoxicity. KB-3-1 viability, CellTiter-Glo ATP luminescence, 72 h. Potency, µM (series often up to 46.1 µM), hits mostly cytotoxic. 1.4% of 400,000 active. AID 1347075; further: nearly all actives have a fitted effect of over 60% in size
#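 Cytotoxicity measured as CellTiter-Glo luminescence after 72 h at 37 C. Compound titrations were pinned onto drug-naive KB-3-1 parental adenocarcinoma cells grown in DMEM with 10% FBS, and normalized data fitted to concentration-response curves.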
# KB-V1 MDR tox – KB-V1 MDR subline cytotoxicity; KB-V1 MDR cells viability, CellTiter-Glo, 72 h; Potency, µM (doses to about 46.1 µM), usual class: cytotoxic; 3.4% of 400,000 active; further: nearly all actives have a fitted effect of over 60% in size
#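 qHTS viability screen in drug-selected KB-V1 MDR cells: 72 h compound treatment at 37 degrees C, ATP luminescence end point.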
# IL1B secr inh – inflammasome signaling inhibition, IL-1 beta readout; THP-1 LPS/ATP IL-1B secretion, AlphaLISA, 16 h; stronger effect = lower value; activity change, % at 57.5 µM; 4.7% of 360,000 active; in the data active means activity change below about -50%; inconclusive means mostly about -30% to -49%
#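 Secreted IL-1B measured by AlphaLISA bead assay after 16 h compound exposure of THP-1 cells; compounds (final up to 57.5 uM) added 1 h before LPS (250 ng/mL) and ATP (1.25 mM) stimulation; lower signal means less secretion.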
# Numbers stand for hits; – = inactive; ? = inconclusive; · = not tested or not shown. Unless noted, the call rests on the fitted dose curve; in most records, active means well fitted curve in the direction sought with a large enough effect; inconclusive means small, poorly fitted or top-dose-only effect, or another doubt; inactive means no such curve, though single readings can be large; an effect the other way counts as inactive or inconclusive.
SMILES,HT1080NT lethal,HT1080 IDH1KD tx,KB-3-1 tox,KB-V1 MDR tox,IL1B secr inh
CCOc1ccccc1CN(CCc1ccc2c(c1)OCO2)Cc1ccc(CC)cc1,·,·,–,–,·
CCCCCn1c(=O)c(C(=O)Nc2nc(CC(=O)OCC)cs2)c(O)c2ccccc21,–,–,–,6.51µM,–
COc1ccc(NC2Oc3cc4c(cc3C(c3cc(OC)c(OC)c(OC)c3)C2C)OCO4)cc1 (stereo not drawn),?,?,1.6µM,5.8µM,-64
O=C1NC(=O)N(Cc2ccccc2)C(=O)/C1=C/c1cnc(-c2ccccc2)nc1,–,–,–,–,–
COC(=O)C1=C(c2ccc(Cl)c(C(F)(F)F)c2)C[C@@H]2CC[C@H]1N2C(=O)NC1CCCCC1,–,?,?,?,-52.4
Cc1ccc2c(c1)N(C(=O)CCC(=O)N1CCC3(CC1)OCCO3)CCO2,–,–,–,–,–
COc1cc2c(c(OC)c1OC)-c1ccc(OC)c(=O)cc1C(NC(C)=O)CC2 (stereo not drawn),0.015µM,?,0.0073µM,–,–
CCCCn1c(=O)c(C(=O)Nc2ccccc2S(N)(=O)=O)c(O)c2ccccc21,?,?,–,16.4µM,–
CC(C)n1c(/C=C/[C@H](O)C[C@H](O)CC(=O)O)c(-c2ccc(F)cc2)c2ccccc21,8.2µM,9.2µM,?,?,–
COc1cc2c(c(OC)c1OC)-c1ccc(O)c(=O)cc1C(NC(C)=O)CC2 (stereo not drawn),0.0052µM,0.041µM,0.0082µM,?,–
COc1ccccc1CCNC1CCCCCC1,–,–,–,?,–
CNC(=O)O/N=C/C(C)(C)S(C)=O (stereo not drawn),·,·,–,–,·
COC(=O)C1=C(c2ccc(OC(F)(F)F)cc2)C[C@@H]2CC[C@H]1N2C(=O)NCCOc1ccccc1Cl,–,–,?,?,-58.4
O=[N+]([O-])c1ccc(N(CCO)CCO)c2c1no[n+]2[O-],8.2µM,5.8µM,4.61µM,20.6µM,-103.0
Cn1cccc1/C=C1\C(=O)NC(=O)N(Cc2ccco2)C1=O,–,–,?,–,–
Cc1c(C=C2C(=O)NC(=O)NC2=O)c(=O)n(-c2ccccc2)n1C,–,–,–,–,–
C[C@]12CC[C@@H]3c4ccc(O)c(O)c4CC[C@H]3[C@@H]1CC[C@@H]2O,?,?,?,–,?
CCCCCn1c(NC(=O)c2ccco2)c(C(=O)OCC)c2nc3ccccc3nc21,9.2µM,12µM,–,–,-101
CS(=O)(=O)c1ccc(C2=C(CNC(=O)c3ccncc3)[C@H]3CC[C@@H](C2)N3Cc2ccco2)cc1,–,–,–,–,–
Nc1c(Cl)cc([N+](=O)[O-])cc1Cl,·,·,–,–,–
CC1CCC[C@H](O)CCCCCc2cc(O)cc(O)c2C(=O)O1 (stereo partly drawn),–,–,–,20.6µM,–
CC(=O)O[C@H]1C(=O)[C@@]2(C)C([C@H](OC(=O)c3ccccc3)[C@]3(O)C[C@H](O)C(C)=C1C3(C)C)[C@]1(OC(C)=O)CO[C@@H]1C[C@H]2O (stereo partly drawn),–,–,?,?,–
CCCCCC1(C(C)C)C(=O)NC(=S)NC1=O,–,–,–,?,–
OC[C@H]1OC(O)C[C@@H](O)[C@@H]1O (stereo partly drawn),?,–,–,–,–
CCOC(=O)CCCc1cc[c]([Sb](=[O])([OH])[OH])cc1,·,·,–,–,·
SMILES,HT1080NT lethal,HT1080 IDH1KD tx,KB-3-1 tox,KB-V1 MDR tox,IL1B secr inh
COC(=O)C1=C(c2cccc(OCc3ccccc3)c2)C[C@@H]2CC[C@H]1N2C(=O)NCc1ccc(Cl)cc1,–,–,?,?,–
Cn1cc(C(=O)OCC(=O)Nc2ccccc2Cl)c2ccccc21,–,–,–,–,–
Cc1ccc(N2C(=O)NC(=O)/C(=C\C=C\c3ccco3)C2=O)cc1,?,?,?,–,-97
COc1ccc(CN2CCN(Cc3ccccc3F)CC2)cc1,–,–,–,–,–
CCOC(=O)[C@]12Cc3cc(C)ccc3[C@H]1N(Cc1ccccc1)C(=O)c1cc(OC)ccc12,?,21µM,18µM,9.2µM,-96
OC(c1cccc(Cl)c1)(c1cccc(Cl)c1)C1CN2CCC1CC2 (stereo not drawn),23.1µM,18.4µM,?,?,-73.2
CN1CCN(CCOC2c3ccccc3CSc3ccc(Cl)cc32)CC1 (stereo not drawn),16µM,?,?,?,-87
CN(C)c1ccc(/C=C/C=C2/C(=O)NC(=O)N(c3ccccc3)C2=O)cc1,4.6µM,6.5µM,–,?,-107
COc1ccc(OC)c(CC(=O)O)c1,–,–,–,–,–
O=C1NC(=O)N(Cc2ccco2)C(=O)/C1=C/C=C/c1ccco1,23µM,21µM,?,?,-100
c1ccc(CCn2nnnc2CN2CCC(n3nnc4ccccc43)CC2)cc1,–,–,–,5.8µM,–
O=C1CC(=O)N(c2ccccc2)C(=O)N1,–,–,–,?,–
O=c1c2ccccc2nc(/C=C\c2ccccc2[N+](=O)[O-])n1-c1ccccc1O,?,?,?,?,-98
CC(C)CCNC(=O)c1c(N)n(Cc2ccc3c(c2)OCO3)c2nc3ccccc3nc12,–,–,–,?,?
COc1ccccc1CCNC1CCC(C(C)(C)C)CC1 (stereo not drawn),?,?,–,–,-65.0
CC1CCOC(=O)C=CC=CC(=O)OC2CC3OC4C5OC5(C)C(O)CC4(COC(=O)C1O)C2(C)C31CO1 (stereo not drawn),?,·,0.206µM,5.8µM,-103.7
COc1ccccc1N1CCN(Cc2ccc(Br)s2)CC1,–,–,–,?,?
COc1ccc(-c2ccc3c(c2)CN(C(=O)NC2CCCCC2)Cc2cnnn2-3)cc1,?,?,–,–,-53
c1ccc(-c2nc(N3CCOCC3)s[n+]2-c2ccccc2)cc1,–,–,–,?,–
O=C1CC(=O)N(c2ccccc2)C(=O)N1c1ccccc1,–,–,0.29µM,–,–
CN(Cc1cccc(-c2ccncc2)c1)C(=O)Oc1ccccc1Cc1ccccc1,18µM,13µM,15µM,?,–
Cc1cccc(C)c1OP(N)(=O)OCC(F)(F)F (stereo not drawn),–,–,–,–,–
CCCCC1C(=O)NC(=S)N(C)C1=O (stereo not drawn),–,–,–,–,–
O=C(Nc1ccncc1)c1cccn(Cc2ccccc2)c1=O,?,?,?,5.8µM,–
Cc1nc2ccccc2c(=O)n1-c1ccccc1[N+](=O)[O-],–,–,–,–,–
OCC(Br)CBr (stereo not drawn),–,–,–,–,–
CCCCn1c(=O)c(C(=O)Nc2ccccc2)c(O)c2ccccc21,–,–,–,13µM,–

# Compound activity as filed in PubChem.
